LASV entry inh – inhibitors of Lassa virus binding or cell entry. Lassa virus pseudotype entry inhibition, cell reporter. Potency, µM (highest dose often 37.9 µM), for the others: at the highest dose activity change, negative = inhibition, hits mostly inhibitors. 300,000 tested, 1.2% active; calls by dose curve; tested in HEK293 cells; also: potency is read from the fitted curve at half-maximal effect; nearly all actives have a fitted effect of over 50% in size
VACV Venus inh – vaccinia inhibition (Venus reporter); Vaccinia virus Venus reporter expression, fluorescence; Potency, µM (titrated, usually from 36.5 µM), for inactives: top-dose activity change, negative = inhibition, most hits filed as inhibitors; 330,000 tested, 0.46% active; calls by dose curve; tested in A549 cells; also: potency is read from the fitted curve at half-maximal effect; nearly all actives have a fitted effect of over 30% in size
Marburg entry inh – Marburg virus entry inhibition; Marburg virus pseudotyped entry inhibition, cell reporter; Potency, µM (doses to about 37.8 µM), for inactives: at the top dose activity change, negative = inhibition, hits mostly inhibitors; 300,000 tested, 1.8% active; calls by dose curve; tested in HEK293 cells; also: potency is read from the fitted curve at half-maximal effect
HCV inhibitor – HCV inhibition | 340,000 tested, 3.4% active | Potency, µM (series often up to 41.8 µM), without a hit: at the highest dose activity change, negative = inhibition, usual class: inhibitors | AID 651820 | Huh7.5.1 HCVcc-Cre infection, luciferase reporter, 44 h; active = well fitted inhibition curve with a large enough effect; inconclusive = small, poorly fitted or top-dose-only effect, or another doubt; inactive = no such curve, though single readings can be large or run the other way; also: potency is read from the fitted curve at half-maximal effect
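HCVcc-Cre virus at an moi near 0.5 was added right after compound to cells cultured 4 h from seeding (1,000 cells/well). Luciferase activity was determined 44 h later, 15 min after substrate addition at RT.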
HCMV inh – blocks human cytomegalovirus replication; HFF cells, HCMV-luciferase reporter, 72 h; hits give low values; activity change, negative = inhibition, % at 57.5 µM; 410,000 tested, 4.5% active; in the data active = activity change below about -60%; inconclusive = no clear call, values can overlap the other calls; inactive = above about -39%
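After 16 h attachment at 37C, HFF cells received test compound and HCMV-luciferase (1 PFU/cell); reporter luminescence read 72 h later, data normalized against buffer-only and known inhibitor Salinomycin.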
Vaccinia mCherry – vaccinia inhibition (mCherry reporter); Vaccinia virus mCherry reporter infection, fluorescence; Potency, µM (top dose mostly 36.5 µM), without a hit: at the top dose activity change, negative = inhibition, hits mostly inhibitors; 310,000 tested, 0.63% active; AID 720579; calls by dose curve; tested in A549 cells; also: potency is read from the fitted curve at half-maximal effect; nearly all actives have a fitted effect of over 35% in size
* hit, by the source's call; i = inactive; ? = inconclusive; . = no result shown; [ ] = remark or other dose. Shown are actives, neighbours in structure and some others; about 7.8% of the full set was active somewhere. % is scaled to controls: 0 for no effect and ±100 for the full control effect.

SMILES	LASV entry inh	VACV Venus inh	Marburg entry inh	HCV inhibitor	HCMV inh	Vaccinia mCherry
Cc1ccc(S(=O)(=O)N2CCN(C(=O)c3cc(=O)[nH]c4ccccc34)CC2)c(C)c1	?	.	?	14.1µM*	-2.3	.
COC(=O)c1ccccc1NC(=O)Cn1cnc2sc(C)c(S(=O)(=O)N3CCC(C)CC3)c2c1=O	0.7%[46.1 µM]	-12.7%	-7.8%[46.1 µM]	.	2.0	-7.6%
COc1cc(NC(=O)Nc2c[nH]c(=O)[nH]c2=O)cc(OC)c1OC	2.2%[46.1 µM]	12.1%	.	.	-5.5	-3.2%
O=C(OCc1ccc(Br)cc1)c1cc([N+](=O)[O-])ccc1N1CCOCC1	.	?	.	.	-30.3	-26.1%
Cc1cccc(NC(=O)CSc2nc(=O)n(Cc3cccnc3)c3c2CCC3)c1	12.1%[46.1 µM]	-23.2%	.	.	-10.6	i
CCCCN(CC)Cc1ccc(CNC(=O)Nc2ccc(OCC)cc2)o1	2.4%	.	?	12.6µM*	-9.7	.
CCOc1ccc(CN2CCN(C(=O)c3cccc(F)c3)CC2)cc1	?	-22.7%	?	11.2µM*	?	-24.5%
CN(Cc1ccccc1)C(=O)c1[nH]cnc1C(=O)NCc1ccccc1	.	-12.4%	.	-26.6%	-61.3*	-13.4%
FC(F)(F)c1ccc2c(c1)N(CCCN1CCN(CCCl)CC1)c1ccccc1S2	?	?	20µM*	?	-73.1*	.
Cc1ccc(NS(=O)(=O)c2cc(NC(=O)C(C)Oc3ccccc3)ccc2C)c(C)c1 (stereo unspecified)	?	-28.1%	4.61µM*	?	-6.9	-17.7%
Cc1ccc(C(C[N+](=O)[O-])c2c(-c3ccccc3O)[nH][nH]c2=O)cc1 (stereo unspecified)	-1.5%	-8.4%	?	1.8%	-74.7*	-17.5%
CCCCCSc1cc(OC)c(CCN(C)C)cc1OC	?	?	?	?	-36.6	.
Cc1ccc(OCC(=O)NC(=S)Nc2cccc(NC(=O)c3ccc(Cl)cc3Cl)c2)cc1	9.0%	-9.6%	4.6%	-24.7%	-72.6*	-25.8%
O=C(NCCc1ccccc1)c1cc(=O)[nH]c2ccccc12	-26.8%[46.1 µM]	-11.9%	10.2%[46.1 µM]	14.9%	-60.5*	i
O=C(COC(=O)c1ccc(Br)o1)NCc1ccc2c(c1)OCO2	25.7%	-13.9%	-14.7%	-6.7%	7.0	i
CCN(CC)CCCNC(=O)CN1C(=O)CCn2nc(-c3cn(C)c4ccccc34)cc21	15.9%[46.1 µM]	-4.3%	.	.	-6.1	-10.9%
Cc1ccc(S(=O)(=O)N2CCN(c3ncnc4c3cnn4-c3ccccc3)CC2)cc1	-17.6%	0.2%	4.9%	15.9%	-7.0	-14.0%
O=C(CN1C(=O)NC(Cc2c[nH]c3ccccc23)C1=O)Nc1cccc(S(=O)(=O)N2CCCCCC2)c1 (stereo unspecified)	-15.0%	?	?	10µM*	?	?
CCCc1nn2c(=O)cc(COC(=O)c3ccccc3NC(=O)C3CCCCC3)nc2s1	19.5%[46.1 µM]	-21.3%	.	.	51.4	-24.6%
Cc1cc(Cl)ccc1NC(=O)CN(c1ccccc1Br)S(C)(=O)=O	?	-2.9%	.	.	2.5	0.5%
O=C(NNC(=O)C(c1ccccc1)c1ccccc1)c1ccccn1	?	?	4.61µM*	6.31µM*	-97.3*	?
COC(=O)Cc1c(C)c2cc3c(c(C)c2oc1=O)OCN(CCc1ccc(F)cc1)C3	6.3%[46.1 µM]	3.4%	?	.	-20.6	-1.6%
CCc1ccc2c(c1)cc(CN(C(=S)Nc1cccc(C)c1)C1CC1)c1nnnn12	?	-16.6%	?	-20.3%	-17.8	i
CCOc1ccc(NC(=O)c2ccc3c(=O)n(-c4ccc(OC)cc4OC)c(=S)[nH]c3c2)cc1	.	.	.	.	-81.7*	.
OC(CON=C1c2ccccc2-c2ccccc21)CN1CCNCC1 (stereo unspecified)	?	?	?	2.51µM*	-28.5	?
SMILES	LASV entry inh	VACV Venus inh	Marburg entry inh	HCV inhibitor	HCMV inh	Vaccinia mCherry
CCOc1ccc(NC(=O)c2cc(S(=O)(=O)N3CCCCCC3)cn2C)cc1	15.1%[46.1 µM]	-6.6%	.	.	-20.1	-6.3%
CCN(CC)S(=O)(=O)c1cc(NC(=O)Cn2cnc3ccccc3c2=O)ccc1C	3.9%	.	-29.5%	11.2µM*	-37.6	.
O=C(Nc1nc(-c2ccc(F)c(F)c2)cs1)C1=COCCO1	.	.	.	-28.1%	-24.0	.
O=C(CSc1nc2c(c(=O)[nH]1)CCCC2)Nc1cccc(O)c1	-18.0%[46.1 µM]	-4.9%	1.6%[46.1 µM]	.	-7.3	-8.0%
CCCCOc1ccc(NC(=O)CSc2ccc(C(=O)O)cn2)cc1	-1.2%[46.1 µM]	-1.9%	?	.	4.5	-9.3%
CC(NC(=O)c1cc(F)ccc1F)c1nnc2n1CCN(Cc1cccs1)CC2 (stereo unspecified)	.	-6.7%	.	.	.	-17.1%
COc1ccc(-n2cc(-c3ccc(OC(F)F)cc3)[n+]3c2CCCCC3)cc1	.	.	.	-23.3%	-84.9*	.
CCOC(=O)C1=C(C)N(CCCC(=O)O)C(=O)NC1c1ccccc1OS(=O)(=O)c1ccc([N+](=O)[O-])cc1 (stereo unspecified)	.	?	.	16.1%	-100.2*	?
CC(=O)Nc1nnc(SCc2cc(=O)c3cc(C)ccc3[nH]2)s1	9.6%[46.1 µM]	-3.9%	.	.	9.1	-8.3%
O=C(Nc1ccc(Cl)c(S(=O)(=O)N2CCCCC2)c1)c1ccncc1	-26.6%	-25.1%	?	8.91µM*	-77.3*	-27.5%
Cc1cccc(NC(=O)c2sc3ncnc(N(C)C4CCCCC4)c3c2C)c1C	23.4%[46.1 µM]	-5.0%	.	.	18.2	i
CCN(CC)S(=O)(=O)c1ccc(NC(=O)c2ccc3c(=O)n4c(nc3c2)CCCCC4)cc1	?	?	?	.	-93.0*	?
Cn1nnnc1SCc1ccc(C(=O)Nc2nccs2)cc1	?	-11.8%	21.0%	-8.7%	-30.4	-19.7%
CCOC(=O)C1CCN(C(=O)c2ccc3c(c2)NC(=O)/C(=C\c2cccc(C)c2)S3)CC1	.	.	.	11.2µM*	-9.6	.
COC(=O)c1cc(CNC(=O)c2sccc2-c2ccccc2)ccc1OC	.	.	.	11.2µM*	39.6	.
COc1ccccc1CNC(=O)c1oc2c(c1C)-c1nn(Cc3ccc(Cl)cc3)cc1CC2	1.4%[46.1 µM]	-8.6%	.	.	9.8	-5.7%
COc1cc(OC)cc(C(=O)Nc2ccc(Nc3ccccc3)cc2)c1	.	.	.	8.91µM*	-15.6	.
CCc1cc2c(cc3c(=O)n(CC(=O)NCCc4ccccc4)ncn32)s1	.	-19.3%	1.8%[46.1 µM]	.	12.4	-2.5%
CN1[C@@H]2CC[C@H]1CC(OC1c3ccccc3CCc3ccccc31)C2 (stereo partly specified)	.	-24.3%	.	1.26µM*	-38.0	-14.8%
CN1CCN(C2=Cc3ccc(Cl)cc3Sc3ccc(F)cc32)CC1	?	?	7.94µM*	?	22.1	?
COc1ccc(CNC(=O)c2nc(S(=O)(=O)Cc3ccccc3)ncc2Cl)cc1	?	-9.8%[7.34 µM]	-6.8%[46.1 µM]	?	-95.1*	-11.7%[7.34 µM]
